The values below come from PubChem BioAssay (EPA / NIEHS).

Several values for one entry are separate records, joined by “and”; a condition that tells them apart may be missing. Identical values can stand only once. Some structures have more than one record in an assay (separate samples or runs), and their calls can disagree. Activity calls are given as the source filed them. Rule for the calls: active = hit-call score of the fitted dose curve at least 0.9, where 1 is the maximum; inconclusive = response in the unintended direction; inactive = score below 0.9.

Androgen Receptor/SRC-1 Co-activator, AR (gene 367), sequence (P10275 whole entry, looked up, the tested form may be a part): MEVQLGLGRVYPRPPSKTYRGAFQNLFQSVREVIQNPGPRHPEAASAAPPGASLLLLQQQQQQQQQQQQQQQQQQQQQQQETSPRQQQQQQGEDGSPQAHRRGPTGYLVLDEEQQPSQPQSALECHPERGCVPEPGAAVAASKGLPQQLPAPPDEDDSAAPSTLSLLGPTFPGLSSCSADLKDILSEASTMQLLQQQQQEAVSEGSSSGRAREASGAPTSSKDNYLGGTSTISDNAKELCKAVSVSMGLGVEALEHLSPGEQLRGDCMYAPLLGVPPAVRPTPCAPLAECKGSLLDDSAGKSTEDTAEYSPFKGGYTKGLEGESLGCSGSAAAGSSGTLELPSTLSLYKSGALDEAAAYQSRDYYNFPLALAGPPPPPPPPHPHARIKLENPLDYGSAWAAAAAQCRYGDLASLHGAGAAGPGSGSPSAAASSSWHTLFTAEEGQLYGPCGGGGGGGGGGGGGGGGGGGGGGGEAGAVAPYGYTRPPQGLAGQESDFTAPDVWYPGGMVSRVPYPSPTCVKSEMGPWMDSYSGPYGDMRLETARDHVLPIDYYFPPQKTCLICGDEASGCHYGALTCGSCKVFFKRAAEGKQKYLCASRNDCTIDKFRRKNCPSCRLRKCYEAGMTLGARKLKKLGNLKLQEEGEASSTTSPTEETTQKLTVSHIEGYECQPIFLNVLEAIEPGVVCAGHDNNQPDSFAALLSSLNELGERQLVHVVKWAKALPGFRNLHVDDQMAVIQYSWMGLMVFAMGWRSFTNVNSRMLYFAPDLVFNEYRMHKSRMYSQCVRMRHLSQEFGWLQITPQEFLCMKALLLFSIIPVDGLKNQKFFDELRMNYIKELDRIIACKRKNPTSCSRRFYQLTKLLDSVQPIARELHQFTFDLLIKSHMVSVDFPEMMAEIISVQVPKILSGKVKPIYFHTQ

This assay has as its target Androgen Receptor/SRC-1 Co-activator, AR (gene 367) (UniProt P10275). Nature of the assay: OT_AR_ARSRC1_0960: Odyssey Thera (OT) 16-hour HEK293T Protein-Complementation Assay for Androgen Receptor/SRC-1 Co-activator (AID 2283353).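 Note: actives raise the signal above DMSO so potency reflects increased AR and SRC-1 complex.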 On the procedure:
OT_AR_ARSRC1_0960 is a cell-based, single-readout assay that uses HEK293T, a human kidney cell line, with measurements taken at 16 hours after chemical dosing in a 384-well plate.OT_AR_ARSRC1_0960 is one of one assay component(s) measured or calculated from the OT_AR_ARSRC1_0960 assay. It is designed to make measurements of protein fragment complementation, a form of binding reporter, as detected with fluorescence intensity signals by Protein-fragment Complementation technology.Data from the assay component OT_AR_ARSRC1_0960 was analyzed into 1 assay endpoint. This assay endpoint, OT_AR_ARSRC1_0960, was analyzed in the positive analysis fitting direction relative to DMSO as the negative control and baseline of activity. Using a type of binding reporter, measures of receptor for gain-of-signal activity can be used to understand the binding at the pathway-level as they relate to the gene AR. Furthermore, this assay endpoint can be referred to as a primary readout, because the performed assay has only produced 1 assay endpoint. To generalize the intended target to other relatable targets, this assay endpoint is annotated to the nuclear receptor intended target family, where the subfamily is steroidal.
Protein-fragment complementation assay, or PCA, is a method for the identification and quantification of protein-protein interactions. In the PCA, the proteins of interest ("bait" and "prey") are each covalently linked to fragments of a third protein (e.g. DHFR, which acts as a "reporter"). Interaction between the bait and the prey proteins brings the fragments of the reporter protein in close proximity to allow them to form a functional reporter protein whose activity can be measured. The OT AR / SRC-1 assay assessed androgen receptor chemical interactions using a rapidly maturing, intensely fluorescent mutant of YFP known as Venus, rationally dissected into two separate fragments. […] Fusion constructs were transfected into HEK293T cells with a (Gly4Ser)2 linker between the AR/SRC-1 and YFP fragment genes to facilitate complementation when interacting proteins bring fragments into close proximity. The construct is stably expressed in HEK293T cells. […] Images were acquired on an Evotec Opera at 2 wavelengths (488 and 635nm), and the ratio of fluorescence in the nucleus relative to fluorescence in the cytoplasm (N/C Ratio) in the 488nm channel was calculated for a minimum of 400 cells per image. Both agonists and antagonists of the AR receptor induce nuclear translocation to varying degrees. […] The OT AR/SRC-1 assay was also run for 16 hours (see description for OT_AR_ARSRC1_0960).
For `C[C@]12CC[C@@H]3c4ccc(O)cc4C[C@@H](CCCCCCCCCS(=O)CCCC(F)(F)C(F)(F)F)[C@H]3[C@@H]1CC[C@@H]2O` (stereo partly drawn), the compound was called inactive.

As for `CC1(C)C(C=C(Cl)Cl)C1C(=O)OCc1cccc(Oc2ccccc2)c1` (stereo not drawn), the compound was called inactive.

In the case of `CC(C)(c1ccc(O)cc1)c1ccc(O)cc1`, the outcome was inactive; the half-maximal activity concentration (AC50) was 63.3 µM (active) and 51 µM (active) and 64.6 µM (active).

Consider `O=C(c1ccc(O)cc1O)c1ccc(O)cc1O`, for which the AC50 was 10.2 µM (active) and 9.93 µM (active) and 10.7 µM (active).

Consider `COC(=O)CSc1cc(N=c2sc(=O)n3n2CCCC3)c(F)cc1Cl`, for which the compound was called inactive.

As to `N#CSCSc1nc2ccccc2s1`, the AC50 is 12.1 µM (active).

For `CCOC(=O)COc1cc(-n2ncc(C(F)(F)F)c(C)c2=O)c(F)cc1Cl`, the outcome was inactive.

As for `Cc1nn(C)c(Oc2ccccc2)c1C=NOCc1ccc(C(=O)OC(C)(C)C)cc1`, the outcome was inactive.

In the case of `CCCCOCCOCCOCc1cc2c(cc1CCC)OCO2`, the compound was classed as inactive.

In the case of `CCOC(=O)C(C)Oc1ccc(Oc2nc3ccc(Cl)cc3o2)cc1` (stereo not drawn), the result was inactive.

`CCCN(CCC)C(=O)SCC`: the call was inactive.

On to `c1ccc2[nH]c(-c3cscn3)nc2c1`, for which the call was inactive.

Take `CCSC(=O)N(CC(C)C)CC(C)C`: the outcome was inactive.

For `CSC(=O)c1cccc2nnsc12`, the AC50 is 32.5 µM (active).

Turning to `O=C(O)C1(C(=O)Nc2ccc(Cl)cc2Cl)CC1`, the compound was called inactive.

For the compound `CN(C)C(=O)Nc1ccc(Cl)c(Cl)c1`, the outcome was inactive.

With `O=C(c1ccccc1)C1CCCCC1`, the outcome was inactive.
